Reference: PubChem BioAssay (Tox21)
Inconclusive results are not listed. A call without a number means that no potency is given here. The source made the active and inactive calls. Unless noted, the call rests on the fitted dose curve; in most records, active means well fitted curve in the direction sought with a large enough effect in the repeat runs; inconclusive means weak or mixed curves; inactive means no such curve, though single readings can be large; an effect the other way counts as inactive or inconclusive.

Key:
[1] = qHTS assay for small molecules that induce genotoxicity in human embryonic kidney cells expressing luciferase-tagged ATAD5 (AID 651632); further: nearly all actives have a fitted effect of over 15% in size; further: potency means the concentration at half of the fitted maximal effect
Outline: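 Concentration-response screen for ATAD5 upregulation in HEK293T luciferase reporter cells; 16 hr treatment at 37C, then luminescence after 30 min with Amplite at room temperature.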

[2] = qHTS assay for small molecule agonists of the p53 signaling pathway - cell viability (AID 651633; calls by dose curve;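 further: p53RE-bla HCT reporter cells with a stable beta-lactamase p53 reporter; series mostly up to about 83 µM; nearly all actives have a fitted effect of over 30% in size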)
Outline: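 Viability counter-read: CellTiter-Glo luminescence (30 min, room temperature) in the same p53RE-bla plates. These plates had been exposed to compounds for 16 h at 37 C.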

[3] = qHTS assay for small molecules that induce genotoxicity in human embryonic kidney cells expressing luciferase-tagged ATAD5 - cell viability (AID 651634; calls by dose curve; further: nearly all actives have a fitted effect of over 25% in size; further: potency means the concentration at half of the fitted maximal effect)
Outline: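 15.5 hr compound or vehicle exposure of HEK293T cells expressing luciferase-tagged ATAD5 at 37C; live-cell protease activity is read by fluorescence after 30 min of CellTiter-Fluor.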

[4] = qHTS assay for small molecule disruptors of the mitochondrial membrane potential - cell viability (AID 720634; calls by dose curve; further: nearly all actives have a fitted effect of over 20% in size; further: potency means the concentration at half of the fitted maximal effect)
Outline: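 In this qHTS format, HepG2 cells plated overnight were pinned with compound, incubated 1 hr, and assayed for ATP luminescence with CellTiter-Glo after m-MPI dye addition.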

[5] = qHTS assay for small molecule disruptors of the mitochondrial membrane potential (AID 720635); further: potency means the concentration at half of the fitted maximal effect
Outline: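 Mitochondrial membrane potential tracked with Mito-MPS dye, red aggregates (ex 540/em 590 nm) against green monomers (ex 490/em 535 nm). Compound treatment 1 hr at 37C, dye 30 min in HepG2.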

[6] = qHTS assay to test for compound auto fluorescence at 590 nm (red) in HepG2 cells (AID 720674)
Outline: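 1 hr compound incubation on HepG2 cells, 37 C, 5% CO2; plate read ex 540 nm / em 590 nm; intensities reported as Rose Bengal sodium equivalents.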

[7] = qHTS assay to test for compound auto fluorescence at 535 nm (green) in HepG2 cells (AID 720675)
[8] = qHTS assay to test for compound auto fluorescence at 460 nm (blue) in HEK293 cells (AID 720678)
Outline: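 HEK293 cells (2,000 per well, medium with 10% dialyzed FBS) attached for 4-5 hr at 37C, then received compound and stood overnight at 37C, 5% CO2. Blue fluorescence was read at Ex/Em 405/460 nm and expressed relative to triamterene.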

[9] = qHTS assay to test for compound auto fluorescence at 590 nm (red) in HEK293 cells (AID 720679)
Outline: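 HEK293 cells (2,000/well, medium with 10% dialyzed FBS) attached for 4-5 hr at 37C, received 23 nL compound and were incubated overnight at 37C, 5% CO2. Red fluorescence was then read at 540/590nm Ex/Em, referenced to Rose Bengal sodium.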

[10] = qHTS assay to test for compound auto fluorescence at 460 nm (blue) in HEK293 cell free culture (AID 720681)
Outline: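 Blue fluorescence (Ex 405/Em 460 nm, triamterene-equivalent) was read immediately after pin transfer of compound or DMSO into medium (DMEM, 10% FBS) without cells.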

[11] = qHTS assay to test for compound auto fluorescence at 535 nm (green) in HEK293 cell free culture (AID 720682)
Outline: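 No cells present: wells hold DMEM supplemented with 10% FBS, into which compound or vehicle is pinned. Green emission is then recorded (485 nm excitation, 535 nm emission) and scaled to fluorescein.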

[12] = qHTS assay to test for compound auto fluorescence at 590 nm (red) in HEK293 cell free culture (AID 720683)
Outline: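 Red-channel autofluorescence of compounds in culture medium (DMEM, 10% FBS), no cells, measured at 540/590 nm. Rose Bengal sodium is the reference fluorophore for equivalence.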

[13] = qHTS assay to test for compound auto fluorescence at 590 nm (red) in HepG2 cell free culture (AID 720684)
Outline: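 No cells present: MEM + 10% FBS only. Compound pinned in, red label read (540/590 nm). Activity = fluorescence equivalent to Rose Bengal sodium.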

[14] = qHTS assay to test for compound auto fluorescence at 460 nm (blue) in HepG2 cell free culture (AID 720685)
Outline: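 Cell-free plates of MEM plus 10% FBS received 23 nL compound or DMSO vehicle; blue-channel (405/460 nm) intensity scored against triamterene as reference fluorophore.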

[15] = qHTS assay to test for compound auto fluorescence at 535 nm (green) in HepG2 cell free culture (AID 720686)
[16] = qHTS assay to test for compound auto fluorescence at 460 nm (blue) in HepG2 cells (AID 720687)
Outline: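 Blue-channel autofluorescence (Ex/Em 405/460 nm, triamterene-equivalent) was measured after 1 hr compound exposure at 37 C, 5% CO2. Cells were HepG2, plated overnight at 37 C in MEM plus 10% FBS.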

[17] = biological target: Glucocorticoid receptor (Homo sapiens) (UniProt P04150); experiment: qHTS assay to identify small molecule agonists of the glucocorticoid receptor (GR) signaling pathway (AID 720691; active means well fitted activation curve with a large enough effect in the signal ratio in the repeat runs, not every such curve was filed as active; the % refers to the signal ratio)
Outline: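 Measures GR pathway activation through a GRE-beta-lactamase reporter stably integrated in HeLa cells, with 18 h compound treatment at 37 C and fluorescence detection using a FRET substrate.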

[18] = biological target: Glucocorticoid receptor (Homo sapiens) (UniProt P04150); experiment: qHTS assay to identify small molecule antagonists of the glucocorticoid receptor (GR) signaling pathway (AID 720692; active means well fitted inhibition curve with a large enough effect in the signal ratio in the repeat runs, not every such curve was filed as active; the % refers to the signal ratio)
Outline: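 Tox21 10K library screened in concentration-response for blockade of dexamethasone (5 nM final)-induced GRE-bla reporter activity in HeLa cells; 18 h treatment, fluorescence read.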

[19] = qHTS assay to test for compound auto fluorescence at 535 nm (green) in HEK293 cells (AID 720680)

Chain of Glucocorticoid receptor (Homo sapiens) (P04150 whole entry, looked up): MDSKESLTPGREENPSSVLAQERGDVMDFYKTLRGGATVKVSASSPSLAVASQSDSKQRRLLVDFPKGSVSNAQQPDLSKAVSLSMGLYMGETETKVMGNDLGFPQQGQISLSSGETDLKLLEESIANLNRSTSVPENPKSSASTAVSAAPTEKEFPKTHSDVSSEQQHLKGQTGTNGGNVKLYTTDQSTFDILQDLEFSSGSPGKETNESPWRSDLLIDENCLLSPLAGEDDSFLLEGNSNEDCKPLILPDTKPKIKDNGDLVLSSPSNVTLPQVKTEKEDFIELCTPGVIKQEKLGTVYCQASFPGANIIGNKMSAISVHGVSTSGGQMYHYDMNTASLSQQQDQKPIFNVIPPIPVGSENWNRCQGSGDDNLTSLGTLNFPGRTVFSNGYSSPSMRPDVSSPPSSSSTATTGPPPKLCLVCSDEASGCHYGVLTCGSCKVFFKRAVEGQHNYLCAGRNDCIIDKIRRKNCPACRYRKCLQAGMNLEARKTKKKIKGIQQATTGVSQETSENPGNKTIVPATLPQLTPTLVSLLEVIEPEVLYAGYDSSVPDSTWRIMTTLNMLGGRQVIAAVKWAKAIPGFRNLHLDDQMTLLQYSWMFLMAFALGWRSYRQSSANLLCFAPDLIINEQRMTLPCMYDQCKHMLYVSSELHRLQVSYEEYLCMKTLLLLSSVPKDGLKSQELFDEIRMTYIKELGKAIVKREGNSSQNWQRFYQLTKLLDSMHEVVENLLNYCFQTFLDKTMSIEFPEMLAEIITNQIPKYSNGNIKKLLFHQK

| Compound | Potency [1] | Potency [2] | Potency [3] | Potency [4] | Potency [5] | outcome [6] | outcome [7] | Potency [8] | outcome [9] | Potency [10] | outcome [11] | outcome [12] | outcome [13] | Potency [14] | outcome [15] | Potency [16] | Potency [17] | Potency [18] | outcome [19] |
| --- | --- | --- | --- | --- | --- | --- | --- | --- | --- | --- | --- | --- | --- | --- | --- | --- | --- | --- | --- |
| Oc1ccc(Cl)c2cccnc12 | inactive | inactive | inactive | inactive | 11.9 µM (active) | inactive | inactive | inactive | inactive | inactive | inactive | inactive | inactive | inactive | inactive | inactive | inactive | inactive |  |
| Nc1ccc(N=Nc2ccccc2)c(N)c1 | 2.12 µM (active) | inactive | 67.1 µM (active) | 47.5 µM (active) | 4.75 µM (active) |  | inactive | inactive |  | inactive | inactive | inactive | inactive | inactive | inactive | inactive | inactive |  | inactive |
| N#CCCN(CCO)CCO | inactive | inactive | inactive | inactive | inactive | inactive | inactive | inactive | inactive | inactive | inactive | inactive | inactive | inactive | inactive | inactive | inactive | inactive | inactive |
| CCc1ccccc1 | inactive | inactive | inactive | inactive | inactive |  | inactive | inactive |  | inactive | inactive | inactive | inactive | inactive | inactive | inactive | inactive | inactive | inactive |
| c1ccc2c(c1)CCc1ccccc1N2 | inactive | inactive | inactive | 54.8 µM (active) | 19.4 µM (active) | inactive | inactive | inactive |  | inactive | inactive | inactive | inactive | inactive | inactive | inactive |  |  | inactive |
| Cc1cc(C)c(N)cc1C | inactive | inactive | inactive | inactive | inactive | inactive | inactive | inactive | inactive |  | inactive | inactive | inactive | inactive | inactive | inactive | inactive | inactive | inactive |
| CCCCCC#CC(=O)OC | inactive | inactive | inactive | inactive | inactive | inactive | inactive | inactive | inactive | inactive | inactive | inactive | inactive | inactive | inactive | inactive |  |  |  |
